Results: ChEMBL document CHEMBL4513216, “Probing the Open Global Health Chemical Diversity Library for Multistage-Active Starting Points for Next-Generation Antimalarials” (ACS Infect Dis, 2020)
In all, about 69,000 compounds went through this assay and about 8,600 (12%) showed an effect of 50% or more. The full list was thinned out, with strong results kept by preference.

Tested on: Plasmodium berghei
Assay: Screen against P. berghei liver stage (PbLuc), transformed with Luciferase, at 10uM
Type: functional, HepG2
Details: tested at 10 uM

Compound	INHIBITION
CC(C)c1nn(C)c(N2CCOCC2)c1CNC(C)c1ccccn1 (stereo unspecified)	23.7%
CCOCC(O)CN1CCN(C(=O)c2cccc(CC#N)c2)CC1 (stereo unspecified)	9.54%
Cc1nccn1[C@@H]1CC[C@@H](N(C)S(=O)(=O)c2ccccc2F)[C@H]1O	-0.05%
COc1ccc(-n2ccc(C(=O)NCCN3CCCCC3)n2)cc1	40.2%
CCCn1ncc(-c2ccnc(NC3CCSC3)n2)c1C (stereo unspecified)	49.9%
COc1ccc(C[C@H]2CN(Cc3ccoc3)CC[C@H]2OC)cc1	63.3%
CSC(C)C(=O)N(C)CCCc1cc(-c2ccccc2)no1 (stereo unspecified)	57.75%
CC(C)S(=O)(=O)CCN1CCc2c(ncn2C2CC2)C1	67.1%
COc1ccc(CN(C)CCS(=O)(=O)c2ccc(Cl)cc2)cc1OC	68.8%
Cc1nc(CC2CCCN(Cc3nc4ccccc4c(=O)[nH]3)C2)no1 (stereo unspecified)	45.2%
COc1ccccc1CN(Cc1nc(Cc2ccccc2)no1)C1CC1	21.3%
CC[C@@H]1N(CC2CCC2)CCC[C@]12CCC(=O)N2Cc1ccncc1	-8.51%
CCc1ccc(C2CC(=O)Nc3cc(OC)c(NS(C)(=O)=O)cc32)o1 (stereo unspecified)	61.5%
CN(C)c1ccc(NC(=O)NCc2ccc(Cl)s2)cn1	-21%
CS(=O)(=O)NCc1cc(=O)n2c(n1)CN(CC1CC1)CCC2	37.6%
CNC(=O)[C@H]1C[C@H]2CN(Cc3ccc(OC)cc3)C[C@@H]1O2	8.66%
Cc1nnc(NC(=O)CN2CCc3c(nc(C4CC4)n3C)C2)s1	14.4%
N#Cc1c(Cl)nsc1NCCCN1C(=O)COc2ccccc21	62.4%
COc1cccc(CN(C)CC(=O)NC2(C)CCS(=O)(=O)C2)c1 (stereo unspecified)	-27.9%
CCn1nc2c(cc1=O)CN(Cc1nc(-c3cccs3)no1)CC2	60.5%
COc1ccc(CN(C)[C@@H]2CN(C(=O)c3cccn3C)C[C@H]2O)cc1	32.8%
O=C(Cc1cccs1)N1CCC(O)(CN2CCc3ccccc3C2)C1 (stereo unspecified)	38.2%

Compound	INHIBITION
COc1ccc(C2=CCN(C(=O)C3CCS(=O)(=O)C3)CC2)cc1 (stereo unspecified)	59.4%
CC(NC(=O)COC1CCCC1)c1nc(-c2ccccc2)c[nH]1 (stereo unspecified)	-43.3%
Cc1ncnc2c1CCN(C(=O)CN(C)C)CC2	46.7%
Cc1ccc(OCCN(C)Cc2nc3c(cnn3C)c(=O)[nH]2)cc1	23.7%
CC(CC(=O)c1ccccc1)NC(=O)c1ccon1 (stereo unspecified)	28.2%
Cc1cccc(OC2CCN(c3ncc(C#N)cc3Cl)CC2)n1	12.4%
COC(=O)[C@@H]1CCCN1C(=O)c1cn(C/C=C/c2ccccc2)nn1	52.6%
Cn1cccc1C(=O)N1CCC(O)(CN2CCc3ccccc3C2)C1 (stereo unspecified)	20.4%
Cc1nccc([C@@H]2C[C@@H]3CCN(Cc4cccs4)C[C@H]3O2)n1	-32.6%
CS(=O)(=O)N1CCCC(Cc2cncc(Br)c2)CC1 (stereo unspecified)	29.3%
NC(=O)C1CCN(C(=O)c2cc(Br)ccc2-n2cnnn2)CC1	28.6%
CN(Cc1noc(C2CC2)n1)C1CCN(Cc2ccc(F)c(F)c2)C1 (stereo unspecified)	-19.945%
COc1ccc(CN2C[C@H](N3CCCC3=O)[C@@H]3OCCC[C@@H]32)cc1	48.2%
CN1CCO[C@@H]2CN(S(=O)(=O)c3ccc(F)cc3)CC[C@@H]2C1	16.9%
Cc1ccc(C(=O)N2C[C@@H](NS(C)(=O)=O)[C@H](C(C)C)C2)cc1O	18%
CNC(=O)NCC(=O)Nc1ccccc1N1CCc2ccccc21	30.5%
Cc1cccc2cc(CN3CCCN4CCC[C@H]4C3)c(=O)[nH]c12	34.9%
COc1ccc(OC)c(C(C)NS(=O)(=O)c2cnn(C)c2)c1 (stereo unspecified)	11.2%
COc1cc(CN2CCCC2)ccc1Oc1ncccc1C(F)(F)F	80.3%
Cc1cc(C)n(-c2ccc(C(C)NS(N)(=O)=O)cc2)n1 (stereo unspecified)	37.1%
CC1c2ncc(CN3CCN(C)CC3)n2CCN1Cc1cccnc1 (stereo unspecified)	34.8%
O=C(NCC1CCC1)c1cccc(CN2CCS(=O)(=O)CC2)c1	33.4%

Compound	INHIBITION
CC(C)CCn1nc(CNc2ccc(Br)cc2)nc1O	44.9%
CCN(C)c1ncnc2c1CCN(Cc1nccs1)CC2	-37.8%
O=C(Cc1cccs1)N1CCCC(CNS(=O)(=O)Cc2ccccc2)C1 (stereo unspecified)	73.6%
CCOc1ncnc2c1CCN(Cc1csc(C)n1)CC2	1.94%
Cc1ccc(F)c(NS(=O)(=O)c2cc3c(c(C(=O)O)c2)OCCO3)c1	14.1%
CC(Cn1ccnc1)NC(=O)Cc1ccc2c(c1)OCCO2 (stereo unspecified)	-21.8%
CCNc1cc2c(nn1)CCN(C(=O)c1cccc3c1OCO3)C2	-4.16%
CCC(C)(C)C(=O)N1CCN(C2=NCC(C)S2)CC1 (stereo unspecified)	-87.7%
COc1cccn(CC(=O)N2CCCC3(CCCCC3)C2)c1=O	-17.7%
CCCc1nc(C(C)(C)NC(=O)C2CC(=O)N(CCOC)C2)no1 (stereo unspecified)	-3.2%
COc1ccccc1C1(CNCc2cccc(O)c2)CCOCC1	51.3%
Cc1cc(=O)n2c3c(cc(S(=O)(=O)NC4CC4)cc13)CCC2	49.45%
c1cnc(N2CCO[C@H]3CN(Cc4csnn4)C[C@H]32)cn1	23.3%
O=C(Nc1cc2c(cc1Br)OCCO2)NC1CCS(=O)(=O)C1 (stereo unspecified)	11.8%
O=C(c1nnn(-c2ccc(Cl)cc2)n1)N(CCO)Cc1ccccc1	-23.5%
Cc1noc(C)c1CC(=O)NCc1ccnc(OCC(F)(F)F)c1	-9.535%
Cc1ccsc1C(=O)N1CCC(O)(CN2CCc3ccccc3C2)C1 (stereo unspecified)	33.7%
COCC(=O)N1C[C@H]2CCCC(OCc3cccnc3)[C@H]2C1 (stereo partly specified)	-3.52%
O=C(C1CC1)N1CCC2(CCN(Cc3cccc(F)c3)CC2)CC1	-13.4%
CCc1nc(CC(=O)N2CCCCC2Cn2cccn2)cs1 (stereo unspecified)	62.6%
CN1CCc2ncc(CNc3cc(N(C)C)ncn3)n2CC1	21.6%
Brc1cccnc1OC1CCNCC1	51%

Compound	INHIBITION
CC(C)Oc1cccc(CN(C)C(=O)Nc2cccn(C)c2=O)c1	-15%
COCCCNC1CCCN(c2ccc(C)nn2)C1 (stereo unspecified)	-28.7%
Cc1nn(C)cc1CN1C[C@H]2CC[C@@H](C1)N(Cc1c(C)noc1C)C2=O	-4.4%
NC(=O)C1CCN(C(=O)CCn2c(C(F)(F)F)cc3cccnc32)CC1	1.5%
CC(=O)N1N=C(c2cccs2)OC1C(=O)Nc1ccc(C)cc1 (stereo unspecified)	-25.1%
Cc1nn(C)c2nc(N(CCOc3ccccc3)CC3CCCO3)sc12 (stereo unspecified)	85.9%
CC1N(C)C(=O)COC12CCN(C(=O)CCc1ccccc1)CC2 (stereo unspecified)	6.83%
O=C(c1ccnnc1)N1CCn2cc(CN3CCCCC3)nc2C1	41.6%
Cc1ccccc1OCCCC(=O)NC(C)c1nnc2n1CCC2 (stereo unspecified)	-24.2%
COCc1cnc2n1CCN(C1CCC1)C2C (stereo unspecified)	42.6%
CN(C)C(=O)N1CC2(CCNCC2)c2cc(Cl)ccc21	83.5%
CCCNC(=O)c1cccc(CNCc2csc(C(C)C)n2)c1	55.1%
Cc1cc(CN[C@H](C(N)=O)[C@@H](C)O)c(C)s1	38.7%
Cc1csc(C2(NCc3ccc(OCC(F)F)cc3)CCCC2)n1	14.5%
c1cnc(NCc2cncc3c2CCN(Cc2ccsc2)C3)nc1	60.2%
Cc1nc(O)cc(C2CCN(C(=O)c3[nH]nc4c3CC(C)CC4)CC2)n1 (stereo unspecified)	9.52%
CN(CCc1cn[nH]c1)C(=O)CCc1ccc(Cl)cc1	49%
CCNC(=O)c1cccc(CNC(=O)c2cnc(C(C)(C)C)s2)c1	-6.94%
NC(=O)c1ccc(OCCCN2C[C@H](C3CC3)[C@@H](N)C2)cc1	-13.4%
CNc1cc(C2CCCN2C(=O)c2ccc(=O)[nH]n2)ccn1 (stereo unspecified)	-7.66%
Cc1cc(C(=O)N2CCC3(CC2)c2nc[nH]c2CCN3CC(C)C)no1	20.4%
CC(C)N1CCC(Nc2ccn(C)n2)C1=O (stereo unspecified)	23.1%

Compound	INHIBITION
O=S(=O)(Cc1ccccc1)NCC1CCCN(Cc2cccs2)C1 (stereo unspecified)	48.1%
Cc1cc(C2CCC2)nc(NCC(C)(C)N2CCCC2)n1	57.2%
Fc1ccc(CN2CCC3(CC2)CCN(Cc2nccs2)CC3)cc1	42.6%
CC(O)CN1CCN(C(=O)c2cc3ccccc3c(=O)[nH]2)CC1 (stereo unspecified)	-3.95%
Cc1nn(C)c2nc(N(Cc3ccccc3)CC3CCCO3)sc12 (stereo unspecified)	32.8%
Cc1cc(-c2cnn(CCNC(=O)C3CCCO3)c2C2CC2)on1 (stereo unspecified)	40.4%
Cc1cccc(N2CCCC3(C2)CN(S(=O)(=O)C2CC2)CCO3)c1 (stereo unspecified)	20.1%
Cn1cnc(S(=O)(=O)N2CCN(CC3CC3)c3ncccc3C2)c1	-22.1%
CC(C)[C@H]1CN(Cc2c[nH]nn2)C[C@@H]1NC(=O)C1CCOCC1	16.3%
Cc1ncc2c(c1CNC(=O)C1(C)CC1)CCNC2	14.6%
CC(NC(=O)NCCNc1cnccn1)c1cccs1 (stereo unspecified)	-0.847%
CNC(=O)C1(C)CN(Cc2cn(C)c3ccc(F)cc23)CCO1 (stereo unspecified)	3.48%
COc1ncc(C2(O)CCN(Cc3ccc(F)c(F)c3)CC2)c(OC)n1	57.5%
CCc1ncncc1C(=O)NCCNc1ncnc2sccc12	41.3%
O=C1[C@H]2CN(c3ncccn3)C[C@H]2CN1CC1CC1	64.2%
Cc1noc([C@@H]2C[C@@H]3CCN(c4nnc(C)s4)C[C@H]3O2)n1	-21.1%
c1ccc(CCN2CCc3c(ncn3C3CC3)C2)nc1	-24.7%
O=C(O)c1cn(CC2CCCN(c3ccc4ccccc4n3)C2)nn1 (stereo unspecified)	46.6%
